Consider 49 compounds from PubChem BioAssay AID2718 (Broad Institute, 2010).

As usually defined, the inhibition is the relative decrease from the control value, in per cent.

About 480 (0.15%) of roughly 320,000 compounds were called active. Not shown: some 1% with an inconclusive outcome. Shown is part of a subset that was picked to be rich in actives. Unmarked numbers belong to inactive results. No stated cut-off is given here; in the data, active means inhibition above about 26% (passing the limit was not always enough); inconclusive means no clear call, values can overlap the other calls.

The target of the assay is Histone deacetylase 3 (Homo sapiens) (UniProt O15379). Kind of assay: inhibition of human HDAC3 enzyme activity – biochemical, fluorescence, cell-free homogeneous, primary screen (AID 2718). To be noted: recombinant HDAC3, fluorogenic peptide/trypsin coupled, at 8.3 µM, hits give high values.
Histone deacetylase 3 (Homo sapiens), sequence (O15379 whole entry, looked up): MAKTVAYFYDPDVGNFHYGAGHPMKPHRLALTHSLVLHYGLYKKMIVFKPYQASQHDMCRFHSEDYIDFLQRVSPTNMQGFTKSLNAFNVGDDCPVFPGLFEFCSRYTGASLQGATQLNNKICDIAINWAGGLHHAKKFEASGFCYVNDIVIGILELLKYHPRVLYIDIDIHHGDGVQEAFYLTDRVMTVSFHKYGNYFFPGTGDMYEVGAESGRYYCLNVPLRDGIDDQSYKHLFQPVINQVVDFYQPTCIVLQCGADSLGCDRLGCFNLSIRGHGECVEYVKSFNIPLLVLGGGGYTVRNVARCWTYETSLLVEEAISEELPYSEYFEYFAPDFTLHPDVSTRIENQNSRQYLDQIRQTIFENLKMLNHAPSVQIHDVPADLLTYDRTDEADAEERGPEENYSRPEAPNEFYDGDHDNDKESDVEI
`CCN1N=C(c2ccccc2)CCC1=O`: the inhibition was -1.92%.
Take `C[C@H]1COC(=O)[C@H](CC(=O)OC(C)(C)C)C/C=C\C[C@@H](CC(=O)N[C@H](CO)Cc2ccccc2)C(=O)N1`: the inhibition was -4.05%.
Under `COc1cc(CN2CCC(C(N)=O)CC2)ccc1OCc1ccccc1` stands -3.96%; under `COc1ccc(S(=O)(=O)N(C)C[C@H]2Oc3c(NC(=O)Nc4ccc5c(c4)OCO5)cccc3C(=O)N([C@H](C)CO)C[C@@H]2C)cc1`, 0.282%.
For the compound `C#CCOCCOCCOCCNc1nc(N2CCN(C(=O)CCCCCCCCCCNC(=O)Cn3cc(CCCCCN)nn3)CC2)nc(N2CCN(C(=O)CCCCCCCCCCNC(=O)[C@H](CO)n3cc(CCCSC)nn3)CC2)n1`, the inhibition is 22.2%.
Under `CCN(C(=O)COC(=O)c1ccccc1O)c1cccc2ccccc12` stands 2.66%; under `Cc1ccc(NC(=O)C2CC2)cc1S(=O)(=O)N1CCOCC1`, 1.59%; under `O=C(CCNC(=O)c1ccccc1)NN=Cc1ccc(Br)o1`, 4.25%.
As to `Cc1ccc(C(=O)N2CCC(n3nccc3NC(=O)Nc3cccc(F)c3)CC2)cn1`, the inhibition is 4.68%.
Under `CC(=O)c1nn(-c2ccc(C)cc2)cc1C(=O)c1cccc(Br)c1` stands 7.63%; under `COCCCNC(=S)N(CCN(C)C)Cc1cc2cc3c(cc2[nH]c1=O)OCCO3`, 54.7% (active); under `S=c1[nH]nc2c3c4c(sc3ncn12)CCCC4`, 42.4% (active).
For `CCCC1CCC(=NNC(=S)NCCc2ccccc2)CC1` (centres undefined) the value was -4.85%; for `O=C(NCc1ccc2c(c1)OCO2)c1c(-c2ccsc2)sc2ccccc12`, 4.88%; for `Cc1ccc(-c2nc(-c3cccnc3)sc2CC(=O)Nc2ccc(C)c(Cl)c2)cc1`, 6.66%.
In the case of `CCN(CC)S(=O)(=O)c1ccc2c3c(cccc13)C(=O)S2`, the inhibition is 3.45%.
For `N=c1c2c3c(sc2ncn1N)CCCCC3`, the inhibition is -7.57%.
In the case of `COc1cc(Cl)c(C)cc1NC(=O)CSc1nnc(CN2CCCC2)o1`, the inhibition was -2.25%.
Take `Cc1ccc(S(=O)(=O)NCCNC(C)c2ccc(Br)cc2)cc1` (centres undefined): the inhibition is 6.4%.
For `O=C(CN1CCN(C(=S)NC2CCCC2)CC1)Nc1ccc(Oc2ccccc2)cc1` the value was -5.51%.
On to `CC1Sc2ccc(C(=O)NCc3ccccc3Cl)cc2NC1=O` (centres undefined), for which the inhibition is 3.12%.
For `COc1ccc(S(=O)(=O)N(C)C[C@@H]2Oc3ccc(NC(=O)Nc4c(C)noc4C)cc3C(=O)N([C@H](C)CO)C[C@@H]2C)cc1` the value was -1.76%.
Under `O=C(COC(=O)c1cccc(Cl)c1)NC(=O)NCc1ccccc1` stands 1.01%.
Under `COCCN(CCOC)S(=O)(=O)NC[C@H]1O[C@@H](n2cnc3c(N)ncnc32)[C@H](O)[C@@H]1O` stands -1.58%; under `COc1ccc(CC(NC(C)=O)C(=O)N2CCN(C(=O)Nc3cccc(Cl)c3)CC2)cc1OC` (centres undefined), 1.26%.
With `O=C(Nc1ccccc1)O/N=C1/CCCc2occc21`, the inhibition is -0.26%.
In the case of `Cc1ccc(S(=O)(=O)N(CCCN(C)C)Cc2ccc3c(c2)OCO3)cc1`, the inhibition is 5.59%.
`O=C(COC(=O)c1ccc(Br)o1)NC12CC3CC(CC(C3)C1)C2`: the inhibition is -3.01%.
For `CN(c1ccccc1)S(=O)(=O)c1cc(C(=O)N2CCN(c3ncccn3)CC2)ccc1Cl` the value was 5.51%; for `C=CC[C@H](CC(=O)OC(C)(C)C)C(=O)OC[C@H]1CCCN1C(=O)[C@H](CC=C)CC(=O)N(CCO)Cc1ccccc1`, 1.66%; for `Cc1ccc(C(=O)NNC(=O)CSc2nnc3ccccn23)cc1`, -19.4%.
For `Cc1ccc2nc(-c3ccc(NC(=O)c4cccnc4)cc3)oc2c1` the value was -0.79%; for `COc1ccc(C(=O)n2nc(C)c(Br)c2C)cc1OC`, 38.4% (active); for `O=C(Nc1cc(S(=O)(=O)N2CCCCC2)ccc1Cl)C1COc2ccccc2O1` (centres undefined), -0.0794%.
For `Cc1[nH]c2ccccc2c1SCC(=O)Nc1nccs1` the value was -0.0176%.
On to `Clc1ccc2nc(CSc3ccccc3)cn2c1`, for which the inhibition was 10.1%.
For `COc1cc(CNC2CCCC2)c(Br)cc1OCc1ccccc1`, the inhibition was 3.98%.
In the case of `COCC(C)n1c(SCC(=O)NC2CCCCC2C)nc2ccccc2c1=O` (centres undefined), the inhibition was 0.838%.
For `O=C(COc1ccc(F)cc1Br)NCC1COc2ccccc2O1` (centres undefined), the inhibition was -3.53%.
Under `CCOc1cc(C(C(=O)NCC2CCCO2)N(C(=O)Cn2nnc3ccccc32)c2cccc(OC)c2)ccc1O` (centres undefined) stands -5.33%; under `C=CCC[C@@H](Cc1ccc(F)cc1)C(=O)OC[C@@H](C)NC(=O)[C@H](CC=C)CC(=O)N(CCO)Cc1ccccc1`, 2.58%.
In the case of `CCCCCCC(=O)N(O)C1CC(=O)N(c2ccccc2)C1=O` (centres undefined), the inhibition is 78.3% (active).
Under `CCCc1cc(=O)[nH]c(SCC(=O)Nc2ccc(S(=O)(=O)N3CCCC3)cc2)n1` stands 4.11%; under `COC(=O)c1c(CCl)noc1C(=O)NC(C)C`, -2.79%.
`CC1CN(C(=O)c2ccc([N+](=O)[O-])s2)CC(C)O1` (centres undefined): the inhibition was -3.39%.
Consider `CC1=CCC2C(=O)N(c3cccc(C(=O)NC(C)c4ccccc4)c3)C(=O)C2C1` (centres undefined), for which the inhibition is -6.38%.
`COc1cc(OC)cc(-c2c(C#Cc3ccsc3)c3cc(-c4ccc(SC)cc4)ccc3n2C)c1`: the inhibition was -8.45%.
For `O=C(OCC(=O)N1CCCCCC1)c1ccc(Cl)nc1` the value was 0.75%.
For `Cc1cc(NC(=O)CSc2nnc(-c3ccco3)n2N)no1` the value was 2.85%.
